The target of experiment [1] is human Vitamin D Receptor (VDR), VDR (gene 7421) (UniProt P11473). Briefly: ATG_VDR_TRANS: Attagene TRANS-FACTORIAL HepG2 Assay for human Vitamin D Receptor (VDR) (AID 2283022; active means hit-call score of the fitted dose curve at least 0.9, where 1 is the maximum). In outline:
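Steps: transfect HepG2 with GAL4-UAS-driven reporter constructs; dose compounds 24 h; isolate RNA, reverse-transcribe, PCR-amplify with 6-FAM-labelled primer extension and HpaI digestion; quantify fragments by capillary electrophoresis relative to DMSO.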

Experiment [2] in a line: BSK_3C_SRB: Viability Assessment in the BioMAP Diversity Plus: 3C Assay (AID 2283023).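 Further: cells read 24 h after compound dosing; fitted both ways against DMSO so a hit may be signal rise or drop.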 Particulars: primary human endothelial cells (HUVEC). In outline:
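Absorbance at 560 nm of sulforhodamine B-stained (0.1%) total protein served as a cytotoxicity readout in human umbilical vein endothelial cells, 24 h after chemical treatment. Signal was fitted bidirectionally relative to DMSO.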

Read-out in experiment [3]: Matrix Metallopeptidase 1 (MMP1), MMP1 (gene 4312)
Briefly: BSK_BE3C_MMP1: BioMAP Diversity Plus: BE3C Assay for Matrix Metallopeptidase 1 (MMP1) Biomarker Activity (AID 2283024). Particulars: primary human bronchial epithelial cells; actives raise or lower the signal. In outline:
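In this multiplexed primary-cell system, human bronchial epithelium received chemicals for 24 h before an ELISA for MMP1. Values reflect bidirectional fits normalised to the DMSO baseline.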

Read-out in experiment [4]: Pselectin, SELP (gene 6403)
Briefly: BSK_4H_Pselectin: BioMAP Diversity Plus: 4H Assay for Pselectin Biomarker Activity (AID 2283026). Particulars: primary human endothelial cells (HUVEC); actives raise or lower the signal. In outline:
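Bidirectional fits against DMSO gave the endpoint. Cells: primary human umbilical vein endothelium, chemical-treated for 24 h before ELISA detection of P-selectin.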

The nature of experiment [5]: BSK_4H_SRB: Viability Assessment in the BioMAP Diversity Plus: 4H Assay (AID 2283027).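 Further: cells exposed to compound for 24 h before staining.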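 On AC50: curves fitted both ways versus DMSO so AC50 may be loss or gain.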 Particulars: primary human endothelial cells (HUVEC). The procedure, abridged:
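Cytotoxicity readout: sulforhodamine B (0.1%) staining of total protein after 10% TCA fixation, measured at 560 nm in human umbilical vein endothelium at 24 h. DMSO set the baseline; fitting was bidirectional.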

Experiment [6] in a line: BSK_BE3C_SRB: Viability Assessment in the BioMAP Diversity Plus: BE3C Assay (AID 2283028).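 On AC50: fitted both ways so AC50 may mark signal gain or loss versus DMSO.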 Particulars: primary human bronchial epithelial cells. In outline: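 Cells (human bronchial epithelial, primary) are treated with chemicals, and after 24 h the parallel cultures are fixed in 10% TCA. These are then stained with 0.1% SRB and read at 560 nm. Gain or loss of signal is fitted relative to DMSO.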

Read-out in experiment [7]: Thrombomodulin, THBD (gene 7056)
Briefly: BSK_3C_Thrombomodulin: BioMAP Diversity Plus: 3C Assay for Thrombomodulin Biomarker Activity (AID 2283029). Particulars: primary human endothelial cells (HUVEC); actives raise or lower the signal. In outline:
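In a multiplexed primary-cell system, human umbilical vein endothelium received chemical and was assayed 24 h later for thrombomodulin by ELISA. Parallel cultures were SRB-stained (0.1% SRB after 10% TCA fixation, read at 560 nm) to flag cytotoxicity.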

Read-out in experiment [8]: Urokinase-type plasminogen activator receptor (uPAR), PLAUR (gene 5329)
Briefly: BSK_4H_uPAR: BioMAP Diversity Plus: 4H Assay for Urokinase-type plasminogen activator receptor (uPAR) Biomarker Activity (AID 2283030). Particulars: primary human endothelial cells (HUVEC); actives raise or lower the signal. In outline: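 Cell-surface uPAR ELISA signal, measured 24 h after dosing human umbilical vein endothelial cells, was analyzed with bidirectional fitting relative to DMSO. Parallel SRB staining of total protein tracked overt cytotoxicity.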

Read-out in experiment [9]: Vascular endothelial growth factor receptor 2 (Homo sapiens) (UniProt P35968)
Briefly: BSK_4H_VEGFRII: BioMAP Diversity Plus: 4H Assay for Vascular endothelial growth factor receptor 2 (VEGFR2) Biomarker Activity (AID 2283031).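 On AC50: cell-surface VEGFR2 protein level quantified by ELISA.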 Particulars: primary human endothelial cells (HUVEC); actives raise or lower the signal. In outline: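 ELISA read-out of VEGFRII in primary human umbilical vein endothelium, taken 24 h after chemical treatment. Responses are expressed relative to DMSO, with bidirectional fitting.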

Read-out in experiment [10]: Human Leukocyte Antigen - DR isotype (HLADR), HLA-DRA (gene 3122)
Briefly: BSK_BE3C_HLADR: BioMAP Diversity Plus: BE3C Assay for Human Leukocyte Antigen - DR isotype (HLADR) Biomarker Activity (AID 2283032). Particulars: primary human bronchial epithelial cells; actives raise or lower the signal. In outline: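 BioMAP BE3C format: human bronchial epithelium, 24 h compound treatment, ELISA detection of HLA-DR, with bidirectional analysis relative to DMSO.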

Several values for one entry are separate records, joined by “and”; a condition that tells them apart may be missing. Equal values may be shown once. Records with an inconclusive call do not appear. Activity calls are given as the source filed them. How the source made its calls, unless noted: active means hit-call score of the fitted dose curve at least 0.9, where 1 is the maximum; inactive means score below 0.9.

Chain of human Vitamin D Receptor (VDR), VDR (gene 7421) (P11473 whole entry, looked up, the tested form may be a part): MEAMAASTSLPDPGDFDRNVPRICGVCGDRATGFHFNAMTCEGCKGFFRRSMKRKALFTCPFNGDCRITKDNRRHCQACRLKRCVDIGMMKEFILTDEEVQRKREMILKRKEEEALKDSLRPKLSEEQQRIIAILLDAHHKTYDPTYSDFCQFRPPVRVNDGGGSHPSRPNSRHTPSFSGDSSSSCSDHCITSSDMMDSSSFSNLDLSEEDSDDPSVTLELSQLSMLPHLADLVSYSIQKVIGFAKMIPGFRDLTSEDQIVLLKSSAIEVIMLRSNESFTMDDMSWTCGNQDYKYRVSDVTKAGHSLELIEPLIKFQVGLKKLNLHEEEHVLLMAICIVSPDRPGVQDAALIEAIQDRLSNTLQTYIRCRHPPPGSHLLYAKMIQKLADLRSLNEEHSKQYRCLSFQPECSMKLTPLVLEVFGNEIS

`CN(c1nccc(=O)[nH]1)C1CCN(c2nc3ccccc3n2Cc2ccc(F)cc2)CC1`: the result in experiment [1], in [2], in experiment [5], in [6], in experiment [7] and in experiment [8] was inactive. The result in [9] and in experiment [10] was inactive. In addition, the AC50 in [3] and in experiment [4] was 0.00777 µM (active) in each case.
For the molecule `IC(I)I`, the outcome in experiment [2], in experiment [3], in [4], in experiment [5], in experiment [6] and in [7] was inactive. Besides, the result in experiment [8], in experiment [9] and in experiment [10] was inactive.
On to `CCCCCC(C=O)=Cc1ccccc1`, for which the AC50 is 33.1 µM (active) in [2]; 0.096 µM (active) in experiment [3]; 32.7 µM (active) in experiment [4]; 34.1 µM (active) in experiment [5]; 36.5 µM (active) in experiment [8]; 31.3 µM (active) in [9]. Also, the half-maximal activity concentration (AC50) in experiment [10] is 33.1 µM (active). Besides, the outcome in [6] and in [7] was inactive.
Regarding `C=C(C)C(=O)OCCOCCOCCOCCOC(=O)C(=C)C`, the result in experiment [2], in [3], in experiment [4], in [5], in experiment [6] and in [7] was inactive. Moreover, the outcome in experiment [8], in experiment [9] and in [10] was inactive.
With `O=C1OC[C@H](Cc2cccc(O)c2)[C@H]1Cc1cccc(O)c1`, the result in experiment [1], in [2], in experiment [3], in [4], in experiment [5] and in experiment [6] was inactive. The outcome in [7], in [8], in experiment [9] and in experiment [10] was inactive.
Regarding `O=C(Nc1ccc2c(O)c(N=Nc3ccc(N=Nc4ccc(S(=O)(=O)O)cc4)cc3)c(S(=O)(=O)O)cc2c1)c1ccccc1`, the molecule was classed as inactive in experiment [1], in [2], in experiment [4], in experiment [5], in [6] and in [7]. The outcome in experiment [8], in [9] and in [10] was inactive. Also, the AC50 in experiment [3] is 16 µM (active) and 10.4 µM (active).
As to `CC(C)(C)CC(C)(C)c1ccc(OCCOCC[N+](C)(C)Cc2ccccc2)cc1`, the molecule was called inactive in [1] and in experiment [7]. For the same molecule, the AC50 in [2] is 4.62 µM (active); in [3], 6.86 µM (active); in [4], 5 µM (active); in experiment [5] it was 5.82 µM (active); in experiment [6], 8.4 µM (active); in experiment [8], 4.64 µM (active). In experiment [10], the AC50 was 7.59 µM (active).
Take `CC(=O)C1(C)CC2=C(CCCC2(C)C)CC1C` (stereo not given): the AC50 in experiment [2] was 8.86 µM (active); in [3], 27.5 µM (active); in experiment [4], 5.95 µM (active); in experiment [5] it was 6.99 µM (active); in [6], 27.1 µM (active); in experiment [8], 5.19 µM (active). Besides, the values for the AC50 in experiment [9] and in [10] were 5.33 µM (active) and 13.8 µM (active), respectively. In experiment [7], the outcome was inactive.
For the molecule `CC(CN=Cc1ccccc1O)N=Cc1ccccc1O` (stereo not given), the outcome in experiment [2], in experiment [3], in [4], in experiment [5], in experiment [6] and in experiment [7] was inactive. Moreover, the result in experiment [8], in experiment [9] and in [10] was inactive.
Take `CSCCC=O`: the molecule was classed as inactive in [1], in experiment [2], in experiment [3], in experiment [4], in experiment [5] and in experiment [6]. Further, the outcome in experiment [7], in experiment [8], in experiment [9] and in experiment [10] was inactive.
As to `CS(=O)(=O)OCCCCOS(C)(=O)=O`, the result in experiment [2], in [3], in experiment [4], in experiment [5], in experiment [6] and in experiment [7] was inactive. For the same molecule, the result in experiment [8], in [9] and in [10] was inactive.
Regarding `C=C(C)[C@H]1CC=C(C)C(=O)C1`, the call in experiment [1], in experiment [2], in experiment [3], in experiment [4], in experiment [5] and in experiment [6] was inactive. For the same molecule, the result in experiment [7], in experiment [8], in [9] and in experiment [10] was inactive.
Consider `Clc1cc(Cl)c(-c2c(Cl)c(Cl)cc(Cl)c2Cl)cc1Cl`, for which the AC50 in experiment [2] is 15.8 µM (active); in [4], 10 µM (active); in experiment [5] it was 18.8 µM (active); in [8], 17.4 µM (active); in experiment [9] it was 10 µM (active); in [10], 12.9 µM (active). Also, the outcome in experiment [3], in experiment [6] and in experiment [7] was inactive.
For `CC(C)(N=C=O)c1cccc(C(C)(C)N=C=O)c1`, the outcome in experiment [2], in experiment [3], in [4], in experiment [5], in [6] and in experiment [7] was inactive. In addition, the result in [8], in experiment [9] and in experiment [10] was inactive.
On to `c1ccc(Oc2ccccc2)cc1`, for which the result in experiment [1], in experiment [3], in [6], in experiment [7], in [8] and in experiment [9] was inactive. For the same molecule, in experiment [10], the result was inactive. Further, the values for the AC50 in [2], in [4] and in experiment [5] were 30 µM (active), 30.8 µM (active) and 31.3 µM (active), respectively.
For `C=C(C)C(=O)OCCOCCOCCOC(=O)C(=C)C`, the outcome in [2], in experiment [3], in [4], in experiment [5], in experiment [6] and in experiment [7] was inactive. The outcome in experiment [8] and in experiment [9] was inactive. Besides, the AC50 in experiment [10] was 3.97 µM (active).
For `COc1ccc(CCN2CCC(Nc3nc4ccccc4n3Cc3ccc(F)cc3)CC2)cc1`, the molecule was classed as inactive in [1], in experiment [3], in experiment [4], in [6], in [7] and in experiment [9]. In addition, the AC50 is 2.41 µM (active) in experiment [2], 2.49 µM (active) in experiment [5], 0.992 µM (active) in experiment [8] and 7.88 µM (active) in [10].
Take `C=CC(C)(O)CCC=C(C)C` (stereo not given): the outcome in experiment [1], in experiment [2], in [3], in experiment [4], in [5] and in experiment [6] was inactive. Besides, the result in experiment [7], in experiment [8], in [9] and in experiment [10] was inactive.
As to `Oc1c(Cl)cc(Cl)c(Cl)c1Cc1c(O)c(Cl)cc(Cl)c1Cl`, the molecule was classed as inactive in experiment [1] and in experiment [7]. Moreover, the AC50 in experiment [2] was 5.1 µM (active); in [3], 2.26 µM (active); in experiment [4], 1.05 µM (active); in experiment [5], 6.35 µM (active); in experiment [6], 5.21 µM (active); in [8], 2.26 µM (active). Moreover, the AC50 was 0.675 µM (active) in experiment [9] and 0.634 µM (active) in [10].

Broadly, the AC50 is the concentration giving half of the maximal activity seen.

The values above are taken from PubChem BioAssay (EPA / NIEHS).
